Laboratory results from PubChem BioAssay (NCI).
About 83,000 compounds went through this panel and 20% of them were active in at least one assay; those are over-represented in the sample as a whole.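 For each line, cells grew in 96-well plates with the test compound present at a single concentration for 48 hours.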 Calls of active or inactive are those of the source. The calls were made as follows: active = growth percent below 10; inactive = the rest.

Columns and labels:
Test in all cases: NCI-60 one-dose screen, 48 h (100 = growth as untreated, 0 = no growth, -100 = all killed)
Details in all cases: 10 µM unless noted
NCI-H23 lung = test system: NCI-H23 lung
NCI-H226 lung = test system: NCI-H226 lung
NCI-H322M lung = test system: NCI-H322M lung
HOP-62 NSCLC = test system: HOP-62 NSCLC
NCI-H460 lung = test system: NCI-H460 lung
HOP-92 NSCLC = test system: HOP-92 NSCLC
NCI-H522 lung = test system: NCI-H522 lung
A549/ATCC NSCLC = test system: A549/ATCC NSCLC
COLO 205 colon = test system: COLO 205 colon
DU-145 prostate = test system: DU-145 prostate
K-562 leukemia = test system: K-562 leukemia
MALME-3M melanoma = test system: MALME-3M melanoma
MDA-MB-231 breast = test system: MDA-MB-231 breast
RXF 393 renal = test system: RXF 393 renal
SF-268 CNS = test system: SF-268 CNS
SF-295 CNS = test system: SF-295 CNS
SF-539 CNS = test system: SF-539 CNS
UACC-257 melanoma = test system: UACC-257 melanoma
M14 melanoma = test system: M14 melanoma
786-0 renal = test system: 786-0 renal

Measured: growth

CO[C@@H]1[C@H](N(C)C(=O)c2ccccc2)C[C@@H]2O[C@]1(C)n1c3ccccc3c3c4c(c5c6ccccc6n2c5c31)C(=O)NC4=O
inactive: NCI-H23 lung 44.2% | NCI-H226 lung 29% | NCI-H322M lung 38.9% | HOP-62 NSCLC 28.5% | NCI-H460 lung 48.2% | NCI-H522 lung 21.2% | A549/ATCC NSCLC 27.3% | DU-145 prostate 50.1% | K-562 leukemia 52.4% | MALME-3M melanoma 38.5% | MDA-MB-231 breast 41.7% | SF-268 CNS 48.2% | SF-295 CNS 42.5% | SF-539 CNS 13.6% | UACC-257 melanoma 61.5% | M14 melanoma 37.1%
active: HOP-92 NSCLC 4.48% | COLO 205 colon 2.3% | RXF 393 renal -37.8%

C=C1C(=O)O[C@H]2[C@H]1CC/C(COC(=O)CCCCCC(=O)OC/C1=C/CC[C@@]3(C)O[C@H]3[C@H]3OC(=O)C(=C)[C@@H]3CC1)=C\CC[C@@]1(C)O[C@@H]21
active: NCI-H23 lung 9.16% | HOP-92 NSCLC -1.51% | 786-0 renal 7.09% | K-562 leukemia 6.4% | MALME-3M melanoma -11.1% | MDA-MB-231 breast -28.2% | RXF 393 renal -77.3% | SF-539 CNS 3.99% | M14 melanoma -0.138%
inactive: NCI-H226 lung 52% | NCI-H322M lung 86.3% | HOP-62 NSCLC 85.6% | NCI-H460 lung 76.4% | A549/ATCC NSCLC 80.6% | DU-145 prostate 22.4% | SF-268 CNS 43.6% | SF-295 CNS 84.7% | UACC-257 melanoma 48.2%

O=C(O)/C=C\C(=O)N1C/C(=C\c2ccccc2Cl)C(=O)/C(=C/c2ccccc2Cl)C1
inactive: UACC-257 melanoma 67.3% | M14 melanoma 12%
active: NCI-H23 lung -24.9% | NCI-H226 lung -85% | NCI-H322M lung 4.69% | HOP-62 NSCLC -24% | NCI-H460 lung -40.9% | HOP-92 NSCLC 2.77% | NCI-H522 lung -87.2% | A549/ATCC NSCLC 7.96% | COLO 205 colon -67.4% | DU-145 prostate -34.2% | K-562 leukemia 8.25% | MALME-3M melanoma 2.25% | MDA-MB-231 breast -15.4% | RXF 393 renal -95.8% | SF-268 CNS -33.7% | SF-295 CNS -13% | SF-539 CNS -20.9%

COc1cc2c(cc1[N+](=O)[O-])-c1ccc([N+](=O)[O-])cc1/C2=N\O
inactive: NCI-H23 lung 88.2% | NCI-H226 lung 66% | NCI-H322M lung 113% | HOP-62 NSCLC 110% | NCI-H460 lung 84% | HOP-92 NSCLC 100% | A549/ATCC NSCLC 83.5% | 786-0 renal 79.6% | DU-145 prostate 120% | K-562 leukemia 88.7% | MALME-3M melanoma 116% | MDA-MB-231 breast 87.4% | RXF 393 renal 79.8% | SF-268 CNS 89.6% | SF-295 CNS 77.2% | SF-539 CNS 84.9% | UACC-257 melanoma 97.9% | M14 melanoma 93.9%

COc1ccccc1/C=N/NC1=NC2C(N1)N(C)C(=O)N2C (configuration not stated)
inactive: NCI-H23 lung 100% | NCI-H226 lung 90.4% | NCI-H322M lung 95.5% | HOP-62 NSCLC 92% | NCI-H460 lung 102% | HOP-92 NSCLC 93.5% | A549/ATCC NSCLC 102% | 786-0 renal 102% | COLO 205 colon 101% | DU-145 prostate 112% | K-562 leukemia 99.5% | MALME-3M melanoma 93.6% | MDA-MB-231 breast 99.8% | SF-268 CNS 101% | SF-295 CNS 104% | SF-539 CNS 97.6% | UACC-257 melanoma 98.3% | M14 melanoma 99.7%

Fc1cc(C2=NNC(c3ccc[nH]3)C2)ccc1-n1ccc(C(F)(F)F)n1 (configuration not stated)
inactive: NCI-H23 lung 89.2% | NCI-H226 lung 83.9% | NCI-H322M lung 86.3% | HOP-62 NSCLC 80.3% | NCI-H460 lung 64.8% | HOP-92 NSCLC 102% | A549/ATCC NSCLC 68.4% | 786-0 renal 85.8% | COLO 205 colon 109% | DU-145 prostate 82.8% | K-562 leukemia 62.2% | MALME-3M melanoma 93.7% | MDA-MB-231 breast 62.7% | RXF 393 renal 105% | SF-268 CNS 67.3% | SF-295 CNS 71.3% | SF-539 CNS 88.1% | UACC-257 melanoma 98.5% | M14 melanoma 96.4%

Cn1c(=O)c2[nH]c(CCCc3nc4c([nH]3)c(=O)n(C)c(=O)n4C)nc2n(C)c1=O
inactive: NCI-H23 lung 117% | NCI-H226 lung 105% | NCI-H322M lung 114% | HOP-62 NSCLC 97.4% | NCI-H460 lung 105% | HOP-92 NSCLC 101% | A549/ATCC NSCLC 105% | 786-0 renal 107% | COLO 205 colon 111% | DU-145 prostate 118% | K-562 leukemia 105% | MALME-3M melanoma 108% | MDA-MB-231 breast 113% | SF-268 CNS 104% | SF-295 CNS 111% | SF-539 CNS 98.9% | UACC-257 melanoma 114% | M14 melanoma 111%

CC1(C)[C@H](O)CC[C@]2(C)[C@@H]1CC[C@@]13C[C@@H](CC[C@H]12)[C@@](O)(CO)C3
inactive: NCI-H23 lung 105% | NCI-H226 lung 99.7% | NCI-H322M lung 113% | HOP-62 NSCLC 103% | NCI-H460 lung 104% | HOP-92 NSCLC 126% | A549/ATCC NSCLC 107% | COLO 205 colon 119% | DU-145 prostate 117% | K-562 leukemia 104% | MALME-3M melanoma 111% | MDA-MB-231 breast 114% | SF-268 CNS 108% | SF-295 CNS 103% | SF-539 CNS 106% | UACC-257 melanoma 107%
active: 786-0 renal -45% | M14 melanoma -30.7%
